Assay results published in PubChem BioAssay (NCI).
About 83,000 compounds went through this panel and 20% of them were active in at least one assay; those are over-represented in the sample as a whole.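 Cell lines were cultured in 96-well plates, exposed to a single compound concentration, and assessed for percent growth 48 hours later.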 Values without a mark were called inactive. Activity calls are given as the source filed them. How the source made its calls: active means growth percent below 10; inactive means the rest.

How the values were obtained:
Test in all cases: NCI-60 one-dose screen, 48 h (100 = growth as untreated, 0 = no growth, -100 = all killed)
NCI-H23 lung = conditions: 10 µM unless noted
NCI-H226 lung = conditions: 10 µM unless noted
NCI-H322M lung = conditions: 10 µM unless noted
HOP-62 NSCLC = conditions: 10 µM unless noted
NCI-H460 lung = conditions: 10 µM unless noted
HOP-92 NSCLC = conditions: 10 µM unless noted
NCI-H522 lung = conditions: 10 µM unless noted
A549/ATCC NSCLC = conditions: 10 µM unless noted
786-0 renal = conditions: 10 µM unless noted
COLO 205 colon = conditions: 10 µM unless noted
DU-145 prostate = conditions: 10 µM unless noted
K-562 leukemia = conditions: 10 µM unless noted
MALME-3M melanoma = conditions: 10 µM unless noted
MDA-MB-231 breast = conditions: 10 µM unless noted
RXF 393 renal = conditions: 10 µM unless noted
SF-268 CNS = conditions: 10 µM unless noted
SF-295 CNS = conditions: 10 µM unless noted
SF-539 CNS = conditions: 10 µM unless noted
UACC-257 melanoma = conditions: 10 µM
M14 melanoma = conditions: 10 µM unless noted

O=C(CCCCCCN1CC(=O)N2[C@@H](c3ccccc3)c3[nH]c4ccccc4c3C[C@H]2C1=O)NO was tested. Which growth (NCI-H23 lung) did it give?
The growth was 70.9%.

And the growth (NCI-H226 lung)?
The growth was 105%.

And the growth (NCI-H322M lung)?
The growth was 72.4%.

And the growth (HOP-62 NSCLC)?
The growth was 58.5%.

What about the growth (NCI-H460 lung) of the same molecule?
The growth was 54.2%.

What about the growth (HOP-92 NSCLC) of the same molecule?
Its growth is 57.9%.

And the growth (NCI-H522 lung)?
The growth was 35%.

What about the growth (A549/ATCC NSCLC) of the same molecule?
Its growth is 95.9%.

And the growth (786-0 renal)?
Its growth is 93.3%.

And the growth (COLO 205 colon)?
The growth was 58.8%.

And the growth (DU-145 prostate)?
Its growth is 58.3%.

What about the growth (K-562 leukemia) of the same molecule?
Its growth is 26.3%.

And the growth (MALME-3M melanoma)?
Its growth is 21.8%.

And the growth (MDA-MB-231 breast)?
Its growth is 70.1%.

And the growth (RXF 393 renal)?
Its growth is 76.6%.

What about the growth (SF-268 CNS) of the same molecule?
Its growth is 82.1%.

And the growth (SF-295 CNS)?
Its growth is 57.4%.

What about the growth (SF-539 CNS) of the same molecule?
The growth was 62.5%.

What about the growth (UACC-257 melanoma) of the same molecule?
The growth was 45.7%.

And the growth (M14 melanoma)?
Its growth is 49.9%.

With CCCCCCCCCC[C@@H](C)[C@@H]1CC(=O)N[C@H]([C@@H](C)O)C(=O)N[C@@H](C)C(=O)N[C@H](C)C(=O)N[C@@H](CCC(N)=O)C(=O)N[C@H](Cc2ccc(O)cc2)C(=O)N[C@@H](C(C)CC)C(=O)O1 (some centres undefined) as the molecule, how does the growth (NCI-H23 lung) read?
Its growth is 35.6%.

And the growth (NCI-H226 lung)?
Its growth is 42.1%.

And the growth (NCI-H322M lung)?
The growth was 89.1%.

And the growth (HOP-62 NSCLC)?
Its growth is 73.9%.

And the growth (NCI-H460 lung)?
The growth was 63.6%.

And the growth (HOP-92 NSCLC)?
Its growth is 43.3%.

And the growth (NCI-H522 lung)?
The growth was 36.1%.

And the growth (A549/ATCC NSCLC)?
Its growth is 47.6%.

And the growth (786-0 renal)?
Its growth is 91.8%.

What about the growth (COLO 205 colon) of the same molecule?
Its growth is 66%.

What about the growth (DU-145 prostate) of the same molecule?
Its growth is 57.1%.

What about the growth (K-562 leukemia) of the same molecule?
The growth was 40.6%.

What about the growth (MALME-3M melanoma) of the same molecule?
Its growth is 65.7%.

What about the growth (MDA-MB-231 breast) of the same molecule?
The growth was 96.6%.

And the growth (RXF 393 renal)?
Its growth is 97.5%.

What about the growth (SF-268 CNS) of the same molecule?
Its growth is 84.8%.

What about the growth (SF-295 CNS) of the same molecule?
Its growth is 36.2%.

And the growth (SF-539 CNS)?
The growth was 60.5%.

What about the growth (M14 melanoma) of the same molecule?
Its growth is 79.4%.

How did the growth (NCI-H23 lung) turn out when COc1cc(C(=O)c2cc(C(C)=O)c3c4ccccc4ccn23)cc(OC)c1OC was run?
Its growth is 64.4%.

And the growth (NCI-H226 lung)?
The growth was 66.8%.

What about the growth (NCI-H322M lung) of the same molecule?
The growth was 74.8%.

And the growth (HOP-62 NSCLC)?
Its growth is 56%.

And the growth (NCI-H460 lung)?
Its growth is 45.1%.

What about the growth (HOP-92 NSCLC) of the same molecule?
The growth was 26.8%.

And the growth (NCI-H522 lung)?
The growth was 52%.

What about the growth (A549/ATCC NSCLC) of the same molecule?
Its growth is 61.1%.

What about the growth (786-0 renal) of the same molecule?
Its growth is 70.1%.

What about the growth (COLO 205 colon) of the same molecule?
Its growth is 38.6%.

What about the growth (DU-145 prostate) of the same molecule?
The growth was 94.4%.

And the growth (K-562 leukemia)?
Its growth is 23.9%.

And the growth (MALME-3M melanoma)?
Its growth is 64.6%.

And the growth (MDA-MB-231 breast)?
The growth was 54.7%.

What about the growth (RXF 393 renal) of the same molecule?
The growth was 49.2%.

What about the growth (SF-268 CNS) of the same molecule?
Its growth is 74.3%.

And the growth (SF-295 CNS)?
The growth was 55.2%.

And the growth (SF-539 CNS)?
Its growth is 75.3%.

What about the growth (UACC-257 melanoma) of the same molecule?
Its growth is 75.8%.

And the growth (M14 melanoma)?
Its growth is 58.6%.

Which growth (NCI-H23 lung) does the source give for COc1ccc(OC)c(NC2=C(Cl)C(=O)C(C)=C(C)C2=O)c1 here?
The growth was 85.8%.

And the growth (NCI-H226 lung)?
Its growth is 84.2%.

What about the growth (NCI-H322M lung) of the same molecule?
The growth was 103%.

And the growth (HOP-62 NSCLC)?
The growth was 92.1%.

And the growth (NCI-H460 lung)?
The growth was 98.4%.

What about the growth (HOP-92 NSCLC) of the same molecule?
The growth was 96.6%.

What about the growth (NCI-H522 lung) of the same molecule?
Its growth is 87.2%.

And the growth (A549/ATCC NSCLC)?
Its growth is 101%.

What about the growth (786-0 renal) of the same molecule?
Its growth is 102%.

What about the growth (COLO 205 colon) of the same molecule?
The growth was 107%.

And the growth (DU-145 prostate)?
The growth was 104%.

And the growth (K-562 leukemia)?
Its growth is 55.8%.

And the growth (MALME-3M melanoma)?
Its growth is 98.7%.

And the growth (MDA-MB-231 breast)?
The growth was 76.6%.

What about the growth (RXF 393 renal) of the same molecule?
Its growth is 107%.

And the growth (SF-268 CNS)?
The growth was 93.9%.

And the growth (SF-295 CNS)?
The growth was 100%.

And the growth (SF-539 CNS)?
Its growth is 99%.

What about the growth (UACC-257 melanoma) of the same molecule?
The growth was 86.8%.

What about the growth (M14 melanoma) of the same molecule?
Its growth is 97.8%.

Which results are given for CCCC(=O)NC(c1cccnc1)c1cc(C(C)=O)c2cccnc2c1O (centres undefined)?
growth (NCI-H23 lung): 48.6%; growth (NCI-H226 lung): 25%; growth (NCI-H322M lung): 26.9%; growth (HOP-62 NSCLC): 26.2%; growth (NCI-H460 lung): 12.1%; growth (HOP-92 NSCLC): 43.3%; growth (NCI-H522 lung): 18.6%; growth (A549/ATCC NSCLC): 18.9%; growth (786-0 renal): 32.2%; growth (COLO 205 colon): 15.6%; growth (DU-145 prostate): 39.9%; growth (K-562 leukemia): 32.2%; growth (MALME-3M melanoma): 38.8%; growth (MDA-MB-231 breast): 36.9%; growth (RXF 393 renal): 31.7%; growth (SF-268 CNS): 27.2%; growth (SF-295 CNS): 13.9%; growth (SF-539 CNS): 25.1%; growth (UACC-257 melanoma): 42.4%; growth (M14 melanoma): 12.7%

CN1CCN(Cc2ccc(NC(=O)c3cncc(C#Cc4[nH]nc5ncncc45)c3)cc2C(F)(F)F)CC1 was tested. Which growth (NCI-H23 lung) did it give?
The growth was 57.1%.

And the growth (NCI-H226 lung)?
Its growth is 55%.

What about the growth (NCI-H322M lung) of the same molecule?
Its growth is 75.1%.

What about the growth (HOP-62 NSCLC) of the same molecule?
The growth was 65.7%.

And the growth (NCI-H460 lung)?
The growth was 64.3%.

What about the growth (HOP-92 NSCLC) of the same molecule?
The growth was -16% (active).

And the growth (NCI-H522 lung)?
The growth was 66.2%.

What about the growth (A549/ATCC NSCLC) of the same molecule?
Its growth is 84.3%.

And the growth (786-0 renal)?
Its growth is 86.3%.

What about the growth (COLO 205 colon) of the same molecule?
Its growth is 16.5%.

What about the growth (DU-145 prostate) of the same molecule?
Its growth is 56.6%.

And the growth (K-562 leukemia)?
The growth was 12.4%.

And the growth (MALME-3M melanoma)?
The growth was -5.86% (active).

What about the growth (MDA-MB-231 breast) of the same molecule?
The growth was 22.9%.

And the growth (RXF 393 renal)?
Its growth is 43.4%.

And the growth (SF-268 CNS)?
Its growth is 73.7%.

And the growth (SF-295 CNS)?
Its growth is 97%.

What about the growth (SF-539 CNS) of the same molecule?
Its growth is 43.4%.

And the growth (UACC-257 melanoma)?
Its growth is 86.1%.

And the growth (M14 melanoma)?
Its growth is 15%.

For CCN1C(=O)N(CC)C2SC(N/N=C/c3ccccc3)=NC21 (centres undefined), which growth (NCI-H23 lung) is on record?
Its growth is 31.1%.

And the growth (NCI-H226 lung)?
Its growth is 43%.

And the growth (NCI-H322M lung)?
The growth was 51.7%.

And the growth (HOP-62 NSCLC)?
The growth was 38.3%.

And the growth (NCI-H460 lung)?
The growth was 6.05% (active).

And the growth (HOP-92 NSCLC)?
Its growth is 2.09% (active).

What about the growth (NCI-H522 lung) of the same molecule?
The growth was -34.3% (active).

What about the growth (A549/ATCC NSCLC) of the same molecule?
Its growth is 28.7%.

And the growth (786-0 renal)?
The growth was 32.7%.

What about the growth (COLO 205 colon) of the same molecule?
Its growth is -43.5% (active).

And the growth (DU-145 prostate)?
The growth was 22.5%.

What about the growth (K-562 leukemia) of the same molecule?
Its growth is 14.7%.

What about the growth (MALME-3M melanoma) of the same molecule?
The growth was 58.2%.

What about the growth (MDA-MB-231 breast) of the same molecule?
The growth was 26%.

And the growth (RXF 393 renal)?
Its growth is 41.5%.

What about the growth (SF-268 CNS) of the same molecule?
Its growth is 47.6%.

What about the growth (SF-295 CNS) of the same molecule?
Its growth is 12.8%.

What about the growth (SF-539 CNS) of the same molecule?
The growth was -11.2% (active).

And the growth (UACC-257 melanoma)?
Its growth is 62.9%.

What about the growth (M14 melanoma) of the same molecule?
Its growth is 12.3%.

Which results are given for COc1ccc(NC(=O)[C@H](C)N)cc1C(=O)Nc1cccc(-c2cc(=O)c3c(OC)c(OC)c(OC)cc3o2)c1?
growth (NCI-H23 lung): 64.4%; growth (NCI-H226 lung): 67.2%; growth (NCI-H322M lung): 67.7%; growth (HOP-62 NSCLC): 67.3%; growth (NCI-H460 lung): 52.4%; growth (HOP-92 NSCLC): -4.58% (active); growth (NCI-H522 lung): 82%; growth (A549/ATCC NSCLC): 76.5%; growth (786-0 renal): 63.5%; growth (COLO 205 colon): 69.6%; growth (DU-145 prostate): 60.8%; growth (K-562 leukemia): 52.6%; growth (MALME-3M melanoma): 86.5%; growth (MDA-MB-231 breast): 62.3%; growth (RXF 393 renal): 71.9%; growth (SF-268 CNS): 66.6%; growth (SF-295 CNS): 64.6%; growth (SF-539 CNS): 71.9%; growth (UACC-257 melanoma): 109%; growth (M14 melanoma): 104%
